# According to PubChem BioAssay (NCATS):
# Values joined by “and” are separate entries in the source; they are usually repeats but may differ in a detail not shown here. Equal entries are not always repeated. Inconclusive results are not listed. A call without a number means that no potency is given here. Active and inactive are the calls of the source. Unless noted, the call rests on the fitted dose curve; in most records, active means well fitted curve in the direction sought with a large enough effect; inconclusive means small, poorly fitted or top-dose-only effect, or another doubt; inactive means no such curve, though single readings can be large; an effect the other way counts as inactive or inconclusive.
# Legend:
# AS120 = experiment: qHTS profiling for inhibitors of Plasmodium falciparum proliferation (AID 504749); further: nearly all actives have a fitted effect of over 60% in size; further: potency means the concentration at half of the fitted maximal effect; settings: P. falciparum in erythrocytes, SYBR Green DNA, 72 h; series mostly up to 28.7 µM
# Method in brief: (§1)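 In a 72 h erythrocytic culture (37 C, humidified, 5% CO2) at 2.5% hematocrit and 0.3% starting parasitemia, compounds were tested; SYBR Green I in detergent lysis buffer stained parasite DNA overnight.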
# CP191 = experiment: as above; settings: P. falciparum in erythrocytes, SYBR Green DNA, 72 h; series mostly up to 28.7 µM
# Method in brief: as §1
# CP260 = experiment: as above; settings: P. falciparum in erythrocytes, SYBR Green DNA, 72 h; series mostly up to 28.7 µM
# Method in brief: as §1
# CP265 = experiment: as above; settings: P. falciparum in erythrocytes, SYBR Green DNA, 72 h; series mostly up to 12.8 µM
# Method in brief: as §1
# CP291 = experiment: as above; settings: P. falciparum in erythrocytes, SYBR Green DNA, 72 h; series mostly up to 28.7 µM
# Method in brief: as §1
# CP335 = experiment: as above; settings: P. falciparum in erythrocytes, SYBR Green DNA, 72 h; series mostly up to 12.8 µM
# Method in brief: as §1
# DIV17 = experiment: as above; settings: P. falciparum in erythrocytes, SYBR Green DNA, 72 h; series mostly up to 28.7 µM
# Method in brief: as §1
# ICS = experiment: as above; settings: P. falciparum in erythrocytes, SYBR Green DNA, 72 h; series mostly up to 28.7 µM
# Method in brief: as §1
# PC15 = experiment: as above; settings: P. falciparum in erythrocytes, SYBR Green DNA, 72 h; series mostly up to 28.7 µM
# Method in brief: as §1
# PC26 = experiment: as above; settings: P. falciparum in erythrocytes, SYBR Green DNA, 72 h; series mostly up to 28.7 µM
# Method in brief: as §1
# TAB113 = experiment: as above; settings: P. falciparum in erythrocytes, SYBR Green DNA, 72 h; series mostly up to 28.7 µM
# Method in brief: as §1
# TAB165 = experiment: as above; settings: P. falciparum in erythrocytes, SYBR Green DNA, 72 h; series mostly up to 28.7 µM
# Method in brief: as §1
# W2 = experiment: as above; settings: P. falciparum in erythrocytes, SYBR Green DNA, 72 h; series mostly up to 12.8 µM
# Method in brief: as §1
# [1] = target: Cytochrome P450 3A4 (Homo sapiens) (UniProt P08684); experiment: qHTS Assay for Activators of Cytochrome P450 3A4 (AID 885); further: nearly all actives have a fitted effect of over 65% in size
# Sequence of Cytochrome P450 3A4 (Homo sapiens) (P08684 whole entry, looked up): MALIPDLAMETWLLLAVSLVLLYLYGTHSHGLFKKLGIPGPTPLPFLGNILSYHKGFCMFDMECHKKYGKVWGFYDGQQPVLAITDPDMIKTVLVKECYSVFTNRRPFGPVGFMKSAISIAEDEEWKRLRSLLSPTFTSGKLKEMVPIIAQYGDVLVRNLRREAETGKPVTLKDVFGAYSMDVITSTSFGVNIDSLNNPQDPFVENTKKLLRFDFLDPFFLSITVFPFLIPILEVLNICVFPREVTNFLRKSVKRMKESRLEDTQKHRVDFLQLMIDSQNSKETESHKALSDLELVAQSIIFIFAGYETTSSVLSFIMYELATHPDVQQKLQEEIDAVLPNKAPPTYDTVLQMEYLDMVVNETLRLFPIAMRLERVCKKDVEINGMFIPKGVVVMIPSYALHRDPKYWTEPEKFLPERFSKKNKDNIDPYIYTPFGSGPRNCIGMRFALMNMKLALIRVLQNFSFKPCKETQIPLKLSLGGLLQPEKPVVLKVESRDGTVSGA
# Method in brief: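 Activators are scored by enhanced luminescence from CYP3A4 conversion of luciferin-PPXE (25uM, equal to KM) to luciferin, after 60 min at RT with an NADPH-regenerating system.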
# [2] = Confirmation and Secondary Assay for Modulators of Hemoglobin Beta Chain Splicing at IVS2 654 locus (AID 910);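 further: HeLa cells stably carrying EGFP split by mutant beta-globin IVS2-654 intron; per-well total GFP intensity by laser scanning cytometry after 2-day treatment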
# Method in brief: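 Readout: per-well total peak green fluorescence (488 nm ex, 500–520 nm em) from objects 5–250 µm, reflecting correct splicing of an EGFP-654 reporter. Compounds were applied for 2 days at 37 °C to overnight-plated HeLa EGFP-654 cells; controls were DMSO and 500 nM IVS2-654 PNA.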
# [3] = qHTS assay for small molecule agonists of the antioxidant response element (ARE) signaling pathway (AID 651741; active means well fitted activation curve with a large enough effect in the signal ratio; the % refers to the signal ratio)
# Method in brief: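 Agonist activity is measured as ARE-driven beta-lactamase expression in a stable HepG2 reporter line, using 16 h compound treatment at 37 C and a FRET substrate fluorescence readout after 2 h.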
# [4] = target: Cytochrome P450 2C19 (Homo sapiens) (UniProt P33261); experiment: qHTS Assay for Inhibitors and Substrates of Cytochrome P450 2C19 (AID 899); further: nearly all actives have a fitted effect of over 60% in size; further: potency means the concentration at half of the fitted maximal effect
# Sequence of Cytochrome P450 2C19 (Homo sapiens) (P33261 whole entry, looked up): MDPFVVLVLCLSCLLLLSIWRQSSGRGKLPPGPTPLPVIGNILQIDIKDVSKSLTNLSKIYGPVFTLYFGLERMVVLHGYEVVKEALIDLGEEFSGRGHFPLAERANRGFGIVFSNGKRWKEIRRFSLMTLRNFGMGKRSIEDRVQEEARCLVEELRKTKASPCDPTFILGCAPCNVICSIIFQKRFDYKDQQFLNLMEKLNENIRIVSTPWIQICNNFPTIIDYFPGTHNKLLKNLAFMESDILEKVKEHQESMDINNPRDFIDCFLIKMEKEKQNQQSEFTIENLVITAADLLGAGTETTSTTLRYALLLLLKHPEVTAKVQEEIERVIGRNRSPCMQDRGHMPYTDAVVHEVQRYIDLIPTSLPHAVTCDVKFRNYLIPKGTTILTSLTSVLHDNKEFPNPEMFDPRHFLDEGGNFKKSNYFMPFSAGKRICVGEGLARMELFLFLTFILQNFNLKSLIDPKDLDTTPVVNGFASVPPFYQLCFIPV
# Method in brief: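 Reactions contain 5nM enzyme, 10uM Luciferin-H EGE (KM) and 50mM KPO4; compound preincubates 10 min at 37C, NADPH regeneration starts turnover for 60 min. Luminescence after detection reagent gives activity.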
# 7G8 = experiment: qHTS profiling for inhibitors of Plasmodium falciparum proliferation (AID 504749); further: nearly all actives have a fitted effect of over 60% in size; further: potency means the concentration at half of the fitted maximal effect; settings: P. falciparum in erythrocytes, SYBR Green DNA, 72 h; series mostly up to 12.8 µM
# Method in brief: as §1
# CP203 = experiment: as above; settings: P. falciparum in erythrocytes, SYBR Green DNA, 72 h; series mostly up to 28.7 µM
# Method in brief: as §1
# [5] = target: Cytochrome P450 3A4 (Homo sapiens) (UniProt P08684); experiment: qHTS Assay for Inhibitors and Substrates of Cytochrome P450 3A4 (AID 884); further: nearly all actives have a fitted effect of over 50% in size; further: potency means the concentration at half of the fitted maximal effect
# Method in brief: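 Luminescent readout of luciferin produced by CYP3A4 (20 nM) dealkylation of Luciferin-PPXE, 25 uM (its KM). NADPH-driven reaction ran 60 min at RT after 10 min compound preincubation; data scaled to 57 uM ketoconazole as 100% inhibition.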
structure (smiles),measurement,setting,value
CCNC[C@H](O)c1cccc(O)c1,Potency,AS120,inactive
same,Potency,CP191,inactive
same,Potency,CP260,inactive
same,Potency,CP265,inactive
same,Potency,CP291,inactive
same,Potency,CP335,inactive
same,Potency,DIV17,inactive
same,Potency,ICS,inactive
same,Potency,PC15,inactive
same,Potency,PC26,inactive
same,Potency,TAB113,inactive
same,Potency,TAB165,inactive
same,Potency,W2,inactive
C=CCc1ccc(OC)cc1,Potency,[1],inactive
same,Potency,[2],inactive
same,Potency,[3],inactive
COc1ccc(C[C@H]2c3cc(OC)c(OC)cc3CCN2C)cc1OC,Potency,[4],inactive
CC[C@@]1(c2ccc(N)cc2)CCC(=O)NC1=O,Potency,[1],inactive
same,Potency,7G8,inactive
same,Potency,AS120,inactive
same,Potency,CP191,inactive
same,Potency,CP203,inactive
same,Potency,CP260,inactive
same,Potency,CP265,inactive
same,Potency,CP291,inactive
same,Potency,CP335,inactive
same,Potency,DIV17,inactive
same,Potency,ICS,inactive
same,Potency,PC15,inactive
same,Potency,PC26,inactive
same,Potency,TAB113,inactive
same,Potency,TAB165,inactive
C[C@@]12CCC(=O)C=C1C=C[C@H]1[C@H]3CC[C@](O)(CCC(=O)O)[C@]3(C)CC[C@@H]12,Potency,AS120,inactive
same,Potency,CP191,inactive
same,Potency,CP203,inactive
same,Potency,CP265,inactive
same,Potency,CP291,inactive
same,Potency,CP335,inactive
same,Potency,ICS,3.55 µM (active)
same,Potency,PC15,inactive
same,Potency,W2,5.73 µM (active)
COc1cc2c(cc1OC)[C@H](C)NCC2,Potency,[4],inactive
COc1ccc2c(c1OC)C(=O)O[C@H]2[C@H]1c2cc3c(cc2CCN1C)OCO3,Potency,[1],inactive
same,Potency,[4],1.26 µM (active) and 79.4 nM (active)
C[C@H]1CN(C2CCC(C#N)(c3ccc(F)cc3)CC2)CC[C@@]1(C(=O)O)c1ccccc1 (stereo partly drawn),Potency,7G8,inactive
same,Potency,AS120,inactive
same,Potency,CP191,inactive
same,Potency,CP203,inactive
same,Potency,CP260,inactive
same,Potency,CP265,inactive
same,Potency,CP291,inactive
same,Potency,CP335,inactive
same,Potency,DIV17,inactive
same,Potency,ICS,inactive
same,Potency,PC15,inactive
same,Potency,PC26,inactive
same,Potency,TAB113,inactive
same,Potency,TAB165,inactive
same,Potency,W2,inactive
CC(C)C[C@H]1C(=O)N2CCC[C@@H]2[C@@]2(O)O[C@](NC(=O)[C@@H]3C=C4c5cccc6[nH]cc(c56)C[C@@H]4N(C)C3)(C(C)C)C(=O)N12,Potency,[5],2 µM (active)
same,Potency,[1],inactive
CN(C)C(=O)Oc1cc(OC(=O)N(C)C)cc([C@@H](O)CNC(C)(C)C)c1,Potency,[4],inactive
same,Potency,7G8,inactive
same,Potency,AS120,inactive
same,Potency,CP191,inactive
same,Potency,CP203,inactive
same,Potency,CP260,inactive
same,Potency,CP265,inactive
same,Potency,CP291,inactive
same,Potency,CP335,inactive
same,Potency,DIV17,inactive
same,Potency,ICS,inactive
same,Potency,PC15,inactive
same,Potency,PC26,inactive
same,Potency,TAB113,inactive
same,Potency,TAB165,inactive
same,Potency,W2,inactive
CCC[C@@](C)(COC(N)=O)COC(=O)NC(C)C,Potency,[4],inactive
C=C1C/C(=C\C)C(=O)O[C@@H]2CCN3CC=C(COC(=O)[C@@]1(C)O)[C@H]23,Potency,[4],inactive
COc1ccc2c(c1OC)CN1CCc3cc4c(cc3[C@H]1C2)OCO4,Potency,[4],1.26 µM (active)
same,Potency,7G8,3.55 µM (active)
same,Potency,DIV17,4.55 µM (active)
same,Potency,TAB113,3.16 µM (active)
same,Potency,W2,2.28 µM (active)
C[N+]1(C)[C@@H]2CC[C@H]1CC(OC(=O)[C@@H](CO)c1ccccc1)C2 (stereo partly drawn),Potency,7G8,inactive
same,Potency,AS120,inactive
same,Potency,CP191,inactive
same,Potency,CP203,inactive
same,Potency,CP260,inactive
same,Potency,CP265,inactive
same,Potency,CP291,inactive
same,Potency,CP335,inactive
same,Potency,DIV17,inactive
same,Potency,ICS,inactive
same,Potency,PC15,inactive
same,Potency,PC26,inactive
same,Potency,TAB113,inactive
same,Potency,TAB165,inactive
same,Potency,W2,inactive
C[C@H](NC(C)(C)C)C(=O)c1cccc(Cl)c1,Potency,AS120,inactive
same,Potency,CP191,inactive
same,Potency,CP203,inactive
same,Potency,CP260,inactive
same,Potency,CP291,inactive
same,Potency,PC15,inactive
same,Potency,PC26,inactive
same,Potency,TAB113,inactive
same,Potency,TAB165,inactive
CC[C@@H]1[C@@H]2C[C@H]3[C@H]4N(C)c5ccccc5[C@@]45C[C@@H]([C@@H]2[C@@H]5O)N3[C@H]1O,Potency,CP191,inactive
same,Potency,CP203,inactive
same,Potency,CP260,inactive
same,Potency,CP265,inactive
same,Potency,CP291,inactive
same,Potency,CP335,inactive
same,Potency,PC26,inactive
same,Potency,TAB113,inactive
same,Potency,TAB165,inactive
CC(=O)O[C@H]1CC[C@@]2(C)C(=CC[C@@H]3[C@H]2CC[C@]2(C)C(=O)CC[C@H]32)C1,Potency,[5],inactive
same,Potency,7G8,inactive
same,Potency,AS120,inactive
same,Potency,CP191,inactive
same,Potency,CP203,inactive
same,Potency,CP260,inactive
same,Potency,CP265,inactive
same,Potency,CP291,inactive
same,Potency,CP335,inactive
same,Potency,DIV17,inactive
same,Potency,ICS,inactive
same,Potency,PC15,inactive
same,Potency,PC26,inactive
same,Potency,TAB113,inactive
same,Potency,TAB165,inactive
same,Potency,W2,inactive
CCN1C[C@]2(C)CC[C@H](OC)[C@@]34[C@@H]2[C@H](OC(C)=O)[C@]2(OCO[C@@]25C[C@@H](OC)[C@@H]2C[C@@]3(O)[C@H]5[C@@H]2OC)[C@H]14,Potency,[1],inactive
same,Potency,[4],inactive
COc1cc2c(c(OC)c1OC)-c1ccc(O)c(=O)cc1[C@H](N)CC2,Potency,[1],inactive
CN1CC[C@]2(C)c3cc(O)ccc3N(C)[C@@H]12,Potency,[1],inactive
same,Potency,[4],12.6 µM (active)
CC(=O)OCC(=O)[C@@H]1CC[C@H]2[C@H]3CC[C@H]4C[C@@H](O)CC[C@]4(C)[C@@H]3C(=O)C[C@@]12C,Potency,7G8,inactive
same,Potency,AS120,inactive
same,Potency,CP191,inactive
same,Potency,CP203,inactive
same,Potency,CP265,inactive
same,Potency,CP291,inactive
same,Potency,CP335,inactive
same,Potency,DIV17,inactive
same,Potency,ICS,inactive
same,Potency,PC15,inactive
same,Potency,PC26,inactive
same,Potency,TAB113,inactive
same,Potency,TAB165,inactive
same,Potency,W2,inactive
NCC[C@H](O)C(=O)N[C@H]1C[C@@H](N)[C@@H](O[C@H]2O[C@@H](CN)[C@@H](O)[C@@H](O)[C@@H]2N)[C@@H](O[C@H]2O[C@@H](CO)[C@@H](O)[C@@H]2O)[C@@H]1O,Potency,7G8,inactive
same,Potency,AS120,inactive
same,Potency,CP191,inactive
same,Potency,CP203,inactive
same,Potency,CP260,inactive
same,Potency,CP265,inactive
same,Potency,CP291,inactive
same,Potency,CP335,inactive
same,Potency,DIV17,inactive
same,Potency,ICS,inactive
same,Potency,PC15,inactive
same,Potency,PC26,inactive
same,Potency,TAB165,inactive
same,Potency,W2,inactive
COc1cc2c(cc1O)[C@H]1Cc3ccc(OC)c(O)c3CN1CC2,Potency,[1],inactive
CNC[C@H](O)c1ccc(O)cc1,Potency,[4],inactive
same,Potency,7G8,inactive
same,Potency,AS120,inactive
same,Potency,CP191,inactive
same,Potency,CP203,inactive
same,Potency,CP260,inactive
same,Potency,CP265,inactive
same,Potency,CP291,inactive
same,Potency,CP335,inactive
same,Potency,DIV17,inactive
same,Potency,ICS,inactive
same,Potency,PC15,inactive
same,Potency,PC26,inactive
same,Potency,TAB113,inactive
same,Potency,TAB165,inactive
same,Potency,W2,inactive
C[N+]1([O-])[C@@H]2CC[C@H]1CC(OC(=O)[C@@H](CO)c1ccccc1)C2 (stereo partly drawn),Potency,7G8,inactive
same,Potency,AS120,inactive
same,Potency,CP191,inactive
same,Potency,CP203,inactive
same,Potency,CP260,inactive
same,Potency,CP265,inactive
same,Potency,CP291,inactive
same,Potency,CP335,inactive
same,Potency,DIV17,inactive
same,Potency,ICS,inactive
same,Potency,PC15,inactive
same,Potency,PC26,inactive
same,Potency,TAB113,inactive
same,Potency,TAB165,inactive
same,Potency,W2,inactive
